Results filed as inconclusive are left out. Entries that show only a call come without a potency. A number with no mark means an inactive call. The source made the active and inactive calls. Calls come from the whole dose curve; as a rule, active = well fitted curve in the direction sought with a large enough effect in the repeat runs; inconclusive = weak or mixed curves; inactive = no such curve, though single readings can be large; an effect the other way counts as inactive or inconclusive.
How the values were obtained:
[1] = A CellTox Green Cytotoxicity Assay to monitor cytotoxicity in HEK293 cells - 40 hour (AID 1224871); note: nearly all actives have a fitted effect of over 45% in size
How it was run: (§1)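 Each value comes from one timepoint of a single continuous run in which HEK293 cells with CellTox Green were exposed to compound for up to 40 h at 37 C, dye fluorescence rising with cell death.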

[2] = qHTS RealTime-Glo MT Cell Viability Assay in HEK293 cells - 16 hour (AID 1224872); note: top concentration of the series differs between compounds; nearly all actives have a fitted effect of over 50% in size
How it was run: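 Quantitative high-throughput screen of the Tox21 10K library in HEK293: cells and RealTime-Glo reagents plated together, compound added at 5 h, luminescence monitored through 40 h at 37 C.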

[3] = qHTS RealTime-Glo MT Cell Viability Assay in HepG2 cells - 8 hour (AID 1224873); note: nearly all actives have a fitted effect of over 55% in size
How it was run: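 HepG2 cells (600/well) mixed with RealTime-Glo MT reagent, settled 5 h at 37 C/5% CO2 before compound addition. Nonlytic NanoLuc luminescence from viable-cell prosubstrate reduction read repeatedly during 40 h treatment at 37 C.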

[4] = qHTS RealTime-Glo MT Cell Viability Assay in HEK293 cells - 40 hour (AID 1224874); conditions: RealTime-Glo luminescence; max response: stronger effect = lower value; note: nearly all actives have a fitted effect of over 50% in size
How it was run: (§2)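 qHTS format; HEK293 cells with NanoLuc/prosubstrate reagent, 37 C/5% CO2 for 5 h pre-dosing; compounds 23 nL in DMSO; luminescence at each time point reflects viable cells.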

[5] = A CellTox Green Cytotoxicity Assay to monitor cytotoxicity in HEK293 cells - 24 hour (AID 1224875); note: series mostly up to about 77 µM; nearly all actives have a fitted effect of over 45% in size
How it was run: as §1

[6] = A CellTox Green Cytotoxicity Assay to monitor cytotoxicity in HepG2 cells - 16 hour (AID 1224876); note: nearly all actives have a fitted effect of over 45% in size; note: potency is the fitted concentration of half-maximal effect
How it was run: (§3)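 Continuous culture of HepG2 cells with a membrane-impermeant DNA dye; rising fluorescence marks dead cells. Compound exposure lasted up to 40 h at 37 C, with reads every 8 h from 0 h.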

[7] = qHTS RealTime-Glo MT Cell Viability Assay in HepG2 cells - 32 hour (AID 1224877); note: nearly all actives have a fitted effect of over 55% in size
How it was run: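 Compound treatment began 5 h after plating HepG2 cells (600/well) with NanoLuc luciferase and prosubstrate. Plates stayed at 37 C for 40 h; luminescence was captured at six time points, 0 h through 40 h.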

[8] = A CellTox Green Cytotoxicity Assay to monitor cytotoxicity in HepG2 cells - 24 hour (AID 1224878); note: nearly all actives have a fitted effect of over 45% in size
How it was run: as §3

[9] = A CellTox Green Cytotoxicity Assay to monitor cytotoxicity in HepG2 cells - 40 hour (AID 1224879); note: nearly all actives have a fitted effect of over 40% in size
How it was run: as §3

[10] = qHTS RealTime-Glo MT Cell Viability Assay in HEK293 cells - 0 hour (AID 1224880)
How it was run: as §2

Row | SMILES | Potency [1] | Potency [2] | Potency [3] | max response [4] | Potency [5] | Potency [6] | Potency [7] | Potency [8] | Potency [9] | outcome [10] | cytotoxicity increase [1] | activity change, negative = cytotoxicity [2] | viability change, negative = cytotoxic [3] | activity change [5] | cytotoxicity increase [6] | activity change, negative = cytotoxic [7] | cytotoxicity [8] | cytotoxicity increase [9] | activity change, negative = cytotoxicity [10]
1 | CCN(CC)c1nc(C)cc(OP(=S)(OC)OC)n1 | inactive | inactive | inactive | 2.28% | inactive | inactive | inactive | inactive | inactive | inactive | – | – | – | – | – | – | – | – | –
2 | COP(N)(=S)Oc1ccccc1C(=O)OC(C)C (stereo not given) | inactive | inactive | inactive | -8.89% | inactive | inactive | inactive | inactive | inactive | inactive | – | – | – | – | – | – | – | – | –
3 | CCC1(c2ccccc2)C(=O)N=C(O)NC1=O (stereo not given) | inactive | inactive | inactive | 9.07% | inactive | inactive | inactive | inactive | inactive | inactive | – | – | – | – | – | – | – | – | –
4 | O=[N+]([O-])c1ccc2c3c(cccc13)CC2 | inactive | inactive | inactive | 1.98% | inactive | inactive | inactive | inactive | inactive | inactive | – | – | – | – | – | – | – | – | –
5 | CCOP(=O)(OCC)OP(=O)(OCC)OCC | inactive | inactive | inactive | 5.24% | inactive | inactive | inactive | inactive | inactive | inactive | – | – | – | – | – | – | – | – | –
6 | CCC(Cl)[N+](=O)[O-] (stereo not given) | inactive | inactive | inactive | 4.31% | inactive | inactive | inactive | inactive | inactive | inactive | – | – | – | – | – | – | – | – | –
7 | CN1C[C@@H](NS(=O)(=O)N(C)C)C[C@@H]2c3cccc4c3c(cn4C)C[C@H]21 | inactive | inactive | inactive | -20.7% | inactive | inactive | inactive | inactive | inactive | inactive | – | – | – | – | – | – | – | – | –
8 | Cc1ncsc1CCCl | inactive | inactive | inactive | 3.38% | inactive | inactive | inactive | inactive | inactive | inactive | – | – | – | – | – | – | – | – | –
9 | ClCC(Cl)(Cl)Cl | inactive | inactive | inactive | -0.0203% | inactive | inactive | inactive | inactive | inactive | inactive | – | – | – | – | – | – | – | – | –
10 | CCNc1nc(NC(C)C)nc(OC)n1 | inactive | inactive | inactive | -7.59% | inactive | inactive | inactive | inactive | inactive | inactive | – | – | – | – | – | – | – | – | –
11 | CNC(=O)N(C)c1nc2ccccc2s1 | inactive | inactive | inactive | -18.7% | inactive | inactive | inactive | inactive | inactive | inactive | – | – | – | – | – | – | – | – | –
12 | CNC(=O)O/N=C(\C)SC | inactive | inactive | inactive | 14.5% | inactive | 0.219 µM (active) | inactive | inactive | inactive | inactive | – | – | – | – | – | – | – | – | –
13 | CC(C)CP(=S)(S)CC(C)C | inactive | inactive | inactive | 3.1% | inactive | inactive | inactive | inactive | inactive | inactive | – | – | – | – | – | – | – | – | –
14 | CNCC(=O)c1ccc(O)c(O)c1 | inactive | inactive | inactive | 2.09% | inactive | inactive | inactive | inactive | inactive | inactive | – | – | – | – | – | – | – | – | –
15 | CC1CCC(=O)O1 (stereo not given) | inactive | inactive | inactive | -22.6% | inactive | inactive | inactive | inactive | inactive | inactive | – | – | – | – | – | – | – | – | –
16 | Oc1c(Cl)cccc1Cl | inactive | inactive | inactive | 0.323% | inactive | inactive | inactive | inactive | inactive | inactive | – | – | – | – | – | – | – | – | –
17 | ClC(Cl)Br | inactive | inactive | inactive | 8.21% | inactive | inactive | inactive | inactive | inactive | inactive | – | – | – | – | – | – | – | – | –
18 | C=C(C)CN(CC)c1c([N+](=O)[O-])cc(C(F)(F)F)cc1[N+](=O)[O-] | inactive | inactive | inactive | 0.654% | inactive | inactive | inactive | inactive | inactive | inactive | – | – | – | – | – | – | – | – | –
19 | CCC(=O)c1ccccc1 | inactive | inactive | inactive | 5.66% | inactive | inactive | inactive | inactive | inactive | inactive | – | – | – | – | – | – | – | – | –
20 | OCCBr | inactive | inactive | inactive | 13.1% | inactive | inactive | inactive | inactive | inactive | inactive | – | – | – | – | – | – | – | – | –
21 | C[C@@H]1CN(C2CCC(C#N)(c3ccc(F)cc3)CC2)CC[C@]1(C(=O)O)c1ccccc1 (stereo not given in full) | inactive | inactive | inactive | 2.36% | inactive | inactive | inactive | inactive | inactive | inactive | – | – | – | – | – | – | – | – | –
22 | O=C1c2ccccc2C(=O)c2ccccc21 | – | – | – | 18.9% | – | – | – | – | – | – | -0.882% [at 15.8 µM] | 16.4% [at 15.8 µM] | 0.64% [at 15.8 µM] | 6.87% [at 15.8 µM, stronger effect = higher value] | 8.1% [at 15.8 µM] | 1.27% [at 15.8 µM] | 6.42% [at 15.8 µM] | 18.9% [at 15.8 µM] | 1.83% [at 15.8 µM]

— PubChem BioAssay (Tox21)
